A selection: hits, their analogues and other compounds. The true share with any hit is near 1.3%.
TRPV1 agonist: HTS Assay for Compounds that Act as Agonists of the Vanilloid Receptor 1 | hit rate 0.19% among 320,000 | Transient receptor potential cation channel subfamily V member 1 (Homo sapiens), Q8NER1 | activation, % at 8.33 µM | TRPV1-expressing cells, Fluo-8 calcium influx, agonist mode; in the data active means activation above about 80%; inconclusive means between about 30% and that limit; further: 0% is about no effect
Target sequence (Q8NER1 whole entry, looked up): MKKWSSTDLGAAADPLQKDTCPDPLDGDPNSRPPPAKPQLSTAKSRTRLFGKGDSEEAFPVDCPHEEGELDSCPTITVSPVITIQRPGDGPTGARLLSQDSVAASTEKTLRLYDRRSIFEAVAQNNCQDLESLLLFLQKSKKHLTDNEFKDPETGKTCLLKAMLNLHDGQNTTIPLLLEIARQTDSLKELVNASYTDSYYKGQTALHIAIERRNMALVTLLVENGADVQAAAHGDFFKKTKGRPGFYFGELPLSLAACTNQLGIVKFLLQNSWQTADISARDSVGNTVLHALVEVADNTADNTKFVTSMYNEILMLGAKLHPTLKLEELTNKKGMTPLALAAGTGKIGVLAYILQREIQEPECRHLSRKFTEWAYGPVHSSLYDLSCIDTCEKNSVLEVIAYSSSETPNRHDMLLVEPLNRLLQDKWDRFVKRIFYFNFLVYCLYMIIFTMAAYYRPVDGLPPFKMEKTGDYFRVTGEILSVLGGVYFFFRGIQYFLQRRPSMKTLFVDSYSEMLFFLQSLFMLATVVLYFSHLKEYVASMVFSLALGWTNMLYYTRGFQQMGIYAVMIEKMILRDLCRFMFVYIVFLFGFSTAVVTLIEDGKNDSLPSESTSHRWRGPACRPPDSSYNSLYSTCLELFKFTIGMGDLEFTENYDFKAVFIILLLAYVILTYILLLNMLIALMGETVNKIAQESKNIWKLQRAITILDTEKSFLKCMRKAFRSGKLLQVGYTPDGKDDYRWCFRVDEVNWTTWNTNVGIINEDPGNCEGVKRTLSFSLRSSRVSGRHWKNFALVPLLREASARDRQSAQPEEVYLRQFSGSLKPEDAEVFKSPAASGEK
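Cells expressing TRPV1 were dye-loaded with Fluo-8 and read kinetically: 10 s baseline, 3 min after compound (agonist portion), then 2 min after EC20 capsaicin (allosteric enhancer portion). Calcium-bound dye fluorescence at 480/520 nm.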
KCNH2 3.1 inh: qHTS for Inhibitors of KCHN2 3.1: Mutant qHTS | U2OS KCNH2 3.1, thallium flux FluxOr; stronger effect = lower value | activity change, % (tested at about 1.8 µM) | hit rate 0.95% among 340,000;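 active means maximum activity change below -70%; inconclusive means maximum activity change from -70% to -50%; inactive means maximum activity change above -50%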;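 further: thallium influx rate constant from kinetic fluorescence after stimulation buffer; on the % scale 0 is the no-effect control and ±100 the full control effect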
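We transduce U2OS cells with the mutant 3.1 virus, culture them overnight, load FluxOr with Red40 quencher for 45 min, then add stimulation buffer and read kinetically for 2 min to derive a normalized rate constant.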
KCNH2 WT inh: qHTS for Inhibitors of KCHN2 3.1: Wildtype qHTS; Voltage-gated inwardly rectifying potassium channel KCNH2 (Homo sapiens), Q12809; U2OS, BacMam KCNH2, thallium flux FluxOr; stronger effect = lower value; activity change, % at 1.84 µM; hit rate 0.37% among 340,000; AID 720551, 2013;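 active means maximum activity change below -70%; inconclusive means maximum activity change between -70% and -50%; inactive means maximum activity change above -50%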; further: on the % scale 0 is the no-effect control and ±100 the full control effect
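U2OS cells transduced with wild-type KCNH2 virus are loaded with FluxOr dye for 45 min, and thallium flux is measured in kinetic reads before and after stimulation buffer. Rate constants are normalized to DMSO controls.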
TRPV1 potentiator: HTS Assay for Compounds that Act as Potentiators of the Vanilloid Receptor 1; TRPV1-expressing cells, Fluo-8 calcium influx, capsaicin EC20 potentiation; Transient receptor potential cation channel subfamily V member 1 (Homo sapiens), Q8NER1; hit rate 0.02% among 320,000; potentiation, % at 8.33 µM; in the data active means potentiation above about 80%; inconclusive means between about 30% and that limit; further: 0% is about no effect
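Fluo-8 calcium influx in TRPV1-expressing cells, kinetic read (ex 480/em 520 nm). Compound added and read 3 min for agonist activity, followed by capsaicin at EC20 final and 2 min further read for enhancement.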
Active calls of the source: *.

What do the screens show for `O=C(NCCCc1ccccc1)c1cccc([N+](=O)[O-])c1`?
TRPV1 agonist: inconclusive; KCNH2 3.1 inh: 4.2; KCNH2 WT inh: -1.4; TRPV1 potentiator: -6.6

How did CC(C)c1ccc(/C=N\NC(=O)c2ccc(Cn3cccn3)o2)cc1 do in these assays?
TRPV1 agonist: 82.3*; KCNH2 3.1 inh: -9.0; KCNH2 WT inh: -0.9; TRPV1 potentiator: 8.2

Results for CCOc1cc(C(=O)N[C@@H](C)C(=O)N2CCC3(CC2)NCCc2[nH]cnc23)cc(OCC)c1OCC ?
TRPV1 agonist: -2.4; KCNH2 3.1 inh: -12.1; KCNH2 WT inh: -1.7; TRPV1 potentiator: 3.8

Results for Cc1ccc(NC(=O)CN2C(=O)NC3(CCCc4ccccc43)C2=O)c(C)c1 (stereo unspecified) ?
TRPV1 agonist: 9.2; KCNH2 3.1 inh: 16.5; KCNH2 WT inh: 9.2; TRPV1 potentiator: -7.3

Results for S=c1nc(-c2ccc(Br)cc2)[nH]c2ccccc12 ?
TRPV1 agonist: -2.4; KCNH2 3.1 inh: 30.5; KCNH2 WT inh: -140.7*; TRPV1 potentiator: 2.1

What do the screens show for `Cc1ccc(S(=O)(=O)N2CCN(c3ccc(C(F)(F)F)cc3[N+](=O)[O-])CC2)cc1`?
TRPV1 agonist: 5.0; KCNH2 3.1 inh: -14.9; KCNH2 WT inh: -0.7; TRPV1 potentiator: -10.1

What do the screens show for `CCOc1ccc(CN(C)CC(O)COC(c2ccc(OC)cc2)c2ccc(OC)cc2)cc1` (stereo unspecified)?
TRPV1 agonist: -0.9; KCNH2 3.1 inh: -93.2*; KCNH2 WT inh: -85.1*; TRPV1 potentiator: 4.5

What do the screens show for `O=C(CSCc1ccc(F)cc1)NCc1ccc(F)cc1`?
TRPV1 agonist: inconclusive; KCNH2 3.1 inh: 14.9; KCNH2 WT inh: -9.3; TRPV1 potentiator: 0.6

Results for O=C(NCCCNC(=O)c1cc(Cl)ccc1Cl)c1ccco1 ?
TRPV1 agonist: -1.9; KCNH2 3.1 inh: 1.5; KCNH2 WT inh: -11.0; TRPV1 potentiator: 6.2

Results for O=C(CN1CCN(Cc2ccc(Cl)cc2)CC1)N/N=C/c1ccncc1 ?
TRPV1 agonist: 1.9; KCNH2 3.1 inh: -43.4; KCNH2 WT inh: 10.0; TRPV1 potentiator: -5.3

Results for O=C(c1ccc(-c2ccc(Cl)cc2)o1)N1CCN(c2ccc([N+](=O)[O-])cc2Cl)CC1 ?
TRPV1 agonist: -3.2; KCNH2 3.1 inh: -82.8*; KCNH2 WT inh: -4.8; TRPV1 potentiator: -1.0

What do the screens show for `O=C(CN(CC1CCCO1)C(=O)CNS(=O)(=O)c1ccc(F)cc1)NC1CCCCC1` (stereo unspecified)?
TRPV1 agonist: -0.7; KCNH2 3.1 inh: -1.4; KCNH2 WT inh: -10.3; TRPV1 potentiator: 0.4

How did CN(CCCn1ccc(NC(=O)OCc2ccccc2)nc1=O)CCc1ccccn1 do in these assays?
KCNH2 3.1 inh: -85.3*; KCNH2 WT inh: -4.5

What do the screens show for `CCCCNC(=O)CN1CCN(Cc2ccc3cc(OC)ccc3c2)CC1`?
TRPV1 agonist: -1.0; KCNH2 3.1 inh: -83.5*; KCNH2 WT inh: -15.4; TRPV1 potentiator: 2.1

Results for Cc1cc(OCc2cccc(Cl)c2)c(C)cc1CN1CCOCC1 ?
TRPV1 agonist: 5.7; KCNH2 3.1 inh: -70.6*; KCNH2 WT inh: 8.2; TRPV1 potentiator: 0.7

What do the screens show for `COc1ccc(CN(C)CCCn2ccc(NC(=O)OCc3ccccc3)nc2=O)cc1OC`?
KCNH2 3.1 inh: -7.9; KCNH2 WT inh: 20.1

How did COc1ccc(C)cc1N(C(=O)c1snc(C(N)=O)c1N)C(C(=O)NC1CCCC1)c1ccc(F)cc1 (stereo unspecified) do in these assays?
TRPV1 agonist: 99.2*; KCNH2 3.1 inh: -16.4; KCNH2 WT inh: 8.6; TRPV1 potentiator: 10.1

How did CCCCn1c2c(c(=O)n(C)c1=O)C(c1ccc(OC)cc1)N1CCCCCC1=N2 (stereo unspecified) do in these assays?
TRPV1 agonist: 25.5; KCNH2 3.1 inh: -75.1*; KCNH2 WT inh: -5.4; TRPV1 potentiator: 24.4

What do the screens show for `CCOC(=O)C1(Cc2cccc(OC)c2)CCN(Cc2ccc(C)s2)CC1`?
TRPV1 agonist: 10.7; KCNH2 3.1 inh: -76.1*; KCNH2 WT inh: inconclusive; TRPV1 potentiator: -5.2

What do the screens show for `CCCCc1ccc(NC(=O)N2CCN(c3cc(C)nc4ccccc34)CC2)c(C)c1`?
TRPV1 agonist: -1.6; KCNH2 3.1 inh: -93.9*; KCNH2 WT inh: -44.3; TRPV1 potentiator: -19.7

How did O=C(CN1CCCCCC1)Nc1ccc(Oc2ccccc2)cc1 do in these assays?
TRPV1 agonist: 27.3; KCNH2 3.1 inh: -96.2*; KCNH2 WT inh: 8.5; TRPV1 potentiator: -16.8

How did S=c1[nH]nc(-c2cccnc2)n1/N=C/c1ccc(Br)s1 do in these assays?
TRPV1 agonist: 1.8; KCNH2 3.1 inh: -99.5*; KCNH2 WT inh: -19.1; TRPV1 potentiator: 17.4

How did CCOC(=O)c1cnc2c(Cl)cccc2c1NCCCN1CCOCC1 do in these assays?
TRPV1 agonist: 5.2; KCNH2 3.1 inh: -5.2; KCNH2 WT inh: -0.9; TRPV1 potentiator: 2.6

What do the screens show for `COc1cc(OC)c2c(-c3ccccc3)cc(=O)oc2c1C(CCN1CCN(c2ccccc2)CC1)c1ccc(N(C)C)cc1` (stereo unspecified)?
TRPV1 agonist: 0.1; TRPV1 potentiator: -17.1

Results for COC(=O)c1c[nH]c(=S)n1Cc1ccccc1 ?
KCNH2 3.1 inh: 4.0; KCNH2 WT inh: -1.7

How did O=C(Nc1ccccc1N1CCN(C(=O)c2ccc(Cl)cc2)CC1)c1cccc([N+](=O)[O-])c1 do in these assays?
TRPV1 agonist: -4.3; KCNH2 3.1 inh: -102.5*; KCNH2 WT inh: -123.3*; TRPV1 potentiator: 15.1

What do the screens show for `CCOC(=O)c1c(C)[nH]c(C)c1S(=O)(=O)NC(C)Cc1ccco1` (stereo unspecified)?
TRPV1 agonist: 2.7; KCNH2 3.1 inh: -79.9*; KCNH2 WT inh: 5.4; TRPV1 potentiator: inconclusive

How did O=C(COC(=O)C1CCN(S(=O)(=O)c2ccc(Cl)c(C(F)(F)F)c2)CC1)NCC1CCCO1 (stereo unspecified) do in these assays?
KCNH2 3.1 inh: 2.2; KCNH2 WT inh: -10.6

Results for O=C(O)C=C(Br)Br ?
TRPV1 agonist: -0.2; KCNH2 3.1 inh: -1.6; KCNH2 WT inh: 2.7; TRPV1 potentiator: -2.0

How did Cc1n[nH]c(C)c1Sc1ccccc1N=Cc1cc(Cl)cc([N+](=O)[O-])c1O do in these assays?
TRPV1 agonist: 5.6; KCNH2 3.1 inh: -4.9; KCNH2 WT inh: -132.9*; TRPV1 potentiator: 12.4

What do the screens show for `CN(C)/C=C1\C(=O)Oc2ccccc2C1=O`?
KCNH2 3.1 inh: 1.9; KCNH2 WT inh: 11.2

Results for CCN(CCNC(=O)C1CCN(Cc2nc(-c3cccc(Cl)c3)oc2C)CC1)c1ccccc1 ?
TRPV1 agonist: 8.6; KCNH2 3.1 inh: -18.8; KCNH2 WT inh: -30.3; TRPV1 potentiator: -9.8

What do the screens show for `COc1ccc2c(c1)[C@H]1[C@H](CO2)[C@H](c2ccccc2)[C@]2(C)C(=O)Nc3ccc(Br)cc3C(=O)N12`?
KCNH2 3.1 inh: -85.5*; KCNH2 WT inh: -6.4

What do the screens show for `COc1ccccc1N1CCN(CCC(=O)Nc2cccc(Cl)c2)CC1`?
TRPV1 agonist: inconclusive; KCNH2 3.1 inh: inconclusive; TRPV1 potentiator: -17.4

What do the screens show for `COC(=O)C(Cc1ccccc1)NC(=O)CCCC(=O)NCc1cccc(OC)c1` (stereo unspecified)?
TRPV1 agonist: -4.0; KCNH2 3.1 inh: -2.1; KCNH2 WT inh: -70.0*; TRPV1 potentiator: 4.1

From PubChem BioAssay
